The whole screen tested about 5,700 compounds, of which about 280 (4.9%) were called active. How the calls were made is not given here. A selection follows.
Experiment: exo-erythrocytic parasite development inhibition – imaging, Malaria Box, P. yoelii, HepG2-A16-CD81EGFP, dose response (AID 602156)
Conditions: P. yoelii liver stage in HepG2-A16-CD81EGFP

Row | SMILES | outcome
1 | CC(C)CC(NC(=O)C(=Cc1ccco1)NC(=O)c1ccccc1)C(=O)OCc1ccccc1 (configuration not stated) | inactive
2 | c1ccc2c(NC3CCCC3)nc(Nc3ccc4c(c3)OCO4)nc2c1 | inactive
3 | CC(C)(C)C1=NN(CC(=O)Nc2ccc3c(c2)OCO3)C(=O)c2cc3ccccc3n2C1 | inactive
4 | O=C(CSc1nc2ccccc2[nH]1)Nc1ccc2c(c1)OCO2 | inactive
5 | CC(C)CN1CCC(O)(c2ccc3oc(C(=O)Nc4ccc5c(c4)OCO5)cc3c2)CC1 | inactive
6 | Clc1cccc(CSc2nc(Nc3ccc4c(c3)OCO4)c3ccccc3n2)c1 | inactive
7 | O=C(Nc1ccc2c(c1)OCO2)c1cc2cc(C3(O)CCN(CCCc4ccccc4)CC3)ccc2o1 | inactive
8 | CCCc1ccc(OCCNC(=O)CCNC(=O)Nc2cccc(Cl)c2)cc1 | inactive
9 | CC(C)CNC(=O)c1ccc(OC2CCN(CC3CCCCC3)CC2)c(Cl)c1 | inactive
10 | CC(C)CN(CC(=O)Nc1cc(C(C)(C)C)nn1-c1ccccc1)C(=O)c1cc(Cl)cc(Cl)c1 | inactive
11 | O=C(Nc1ccc(-n2cnnn2)cc1)C1CCN(Cc2ccc(OC(F)F)cc2)CC1 | inactive
12 | CCC(C)OC(=O)C1=C(C)NC2=C(C(=O)CC(c3ccc(Cl)cc3)C2)C1c1ccccc1F (configuration not stated) | inactive
13 | N#Cc1cc(Oc2ccc(-c3cnc4ccccc4n3)cc2)nc2ccccc12 | inactive
14 | COc1ccc(C2C(C(=O)Nc3cccc(OC)c3)c3ccccc3C(=O)N2C2CCCCC2)cc1 (configuration not stated) | inactive
15 | CC[n+]1c(C=CC=C2N(C)c3ccccc3C2(C)C)n(-c2ccccc2)c2ccccc21 | inactive
16 | COc1ccc(NC(=O)NCc2cccn2Cc2ccc(F)cc2)cc1OC | inactive
17 | Cn1nc(C(=O)N2CCCCCC2)c2c1CCC(NCC(C)(C)N1CCOCC1)C2 (configuration not stated) | inactive
18 | C=C(Cl)CSc1nnc(CCNC(=O)c2ccc(C)cc2)n1-c1ccc(F)cc1 | inactive
19 | CCCc1nc2ccc(NC(=O)NCC)cc2c(=O)n1Cc1ccc(-c2ccccc2)cc1 | inactive
20 | CCc1nc2ccc(NC(=O)c3ccncc3)cc2c(=O)n1Cc1cccc(OC)c1 | inactive
21 | COc1cc(OC)cc(C(=O)N(CCCC(C)Nc2cc(OC)cc3cccnc23)Cc2ccc(Cl)cc2)c1 (configuration not stated) | inactive

Row | SMILES | outcome
22 | COc1cc(C(=O)C=CNc2ccc(N(C)C)cc2)cc(OC)c1OC | inactive
23 | CCC(Cc1cnc2nc(N)nc(N)c2n1)c1ccc(C(=O)N[C@@H](CCC(=O)O)C(=O)O)cc1 (some centres not stated) | inactive
24 | CCCCCCc1cc2cc(-c3nc4ccccc4[nH]3)c(=Nc3ccccc3C)oc2cc1O | inactive
25 | CC(C)(C)c1nn(-c2ccc(Cl)cc2)c2[nH]c(=O)c(CNCc3ccccc3)cc12 | inactive
26 | c1ccc2c(NCCNc3c4ccccc4nc4ccccc34)c3ccccc3nc2c1 | inactive
27 | COc1ccccc1N1CCN(Cc2cc(C(C)C)c(C)cc2O)CC1 | inactive
28 | N#CN=C(N)c1sc(Nc2ccccc2)nc1N | inactive
29 | CC1[C@H]2NC[C@H](C)C[C@]2(O)O[C@@H]2C[C@H]3[C@@H]4CC[C@H]5C[C@@H](N)CC[C@]5(C)C4CC[C@]3(C)[C@@H]12 (some centres not stated) | inactive
30 | O=C(Nc1ccc(Cl)c(Cl)c1)Nc1ccc(Cl)c(Cl)c1 | inactive
31 | N=c1c2c(n(Cc3ccc(Cl)c(Cl)c3)c3c1CCC3)CCCC2 | inactive
32 | COc1ccc(C2CC(=O)C3=C(C2)NC(C)=C(C(=O)OC2CCCC2)C3c2ccccc2)cc1 (configuration not stated) | inactive
33 | COCCSc1nc2sc3c(c2c(=O)n1-c1ccc(OC)cc1)CCN(C)C3 | inactive
34 | Cc1ccc2nc3c(c(Nc4ccc(N(C)C)cc4)c2c1)CCC3 | inactive
35 | Cc1ccc(-c2nc3cc(NC(=O)c4ccc([N+](=O)[O-])o4)ccc3o2)cc1Br | inactive
36 | Nc1cc(C(=O)Nc2cccc(C3=NCCN3)c2)ccc1C(=O)Nc1cccc(C2=NCCN2)c1 | inactive
37 | CCCCCC1CCCc2c1[nH]c1cc(Cl)ccc1c2=O (configuration not stated) | inactive
38 | O=C(NCc1ccccc1)c1cnc(NCCCN2CCCC2)nc1NCCc1ccccc1 | inactive
39 | CC(C)c1ccc(C=CC(=O)NCc2ccco2)cc1 | inactive
40 | CCc1c(C)nc(SCC(=O)NNC(C)=O)[nH]c1=O | inactive
41 | FC(F)(F)c1cccc(-c2nc3c(s2)CN(C2CCCC2)CC3)c1 | inactive
42 | Cc1c(/C=C2\SC(=Nc3ccccc3F)N(C3CCCCC3)C2=O)c2ccccc2n1CC(N)=O | inactive

Row | SMILES | outcome
43 | Clc1ccc(-c2nc3ncc(Cl)cc3[nH]2)cc1 | inactive
44 | COc1cccc(-c2ccc(O)c(CN3CCC(C)CC3)c2)n1 | inactive
45 | Clc1ccc(Nc2nc(NCc3ccco3)c3ccccc3n2)cc1 | inactive
46 | CCOC(=O)c1sc(NC(=O)CSc2nnc(CNC(=O)COc3ccc(Cl)cc3)n2C)c(C(=O)OCC)c1C | inactive
47 | COc1ccc(N=C(C)C2=C(O)c3ccccc3C2=O)c(OC)c1 | inactive
48 | CN(C)c1ccc(/C=C/C=C/c2cc[n+](C)cc2)cc1 | inactive
49 | CCCCCCCCCCOC(=O)Cn1c(C)[n+](C)c2ccccc21 | inactive
50 | COCCn1nnnc1C(c1cc2cc3c(cc2[nH]c1=O)OCCO3)N1CCC(O)CC1 (configuration not stated) | inactive
51 | COc1cc2nc(NCc3ccccn3)n3nc(-c4ccccc4)nc3c2cc1OC | inactive
52 | CCN1C(=S)NC2c3cc(C)ccc3OC13CCCC23 (configuration not stated) | inactive
53 | Cc1ccc(NC(=O)CCCCC(=O)Nc2ccc(C)c(Br)c2)cc1Br | inactive
54 | C#CC(C)(C)NC(=O)c1ccc(-c2ccc(CC)cc2)cc1 | inactive
55 | CCC(c1nc2ccccc2c(=O)n1-c1cccc(C)c1)N(CCc1ccccc1)C(=O)Nc1c(C(C)C)cccc1C(C)C (configuration not stated) | inactive
56 | CCC(c1nc2ccccc2c(=O)n1-c1cccc(C)c1)N(Cc1ccccc1)C(=O)Nc1c(C(C)C)cccc1C(C)C (configuration not stated) | inactive
57 | COCCNC(=O)c1ccc(OC2CCN(CC(c3ccccc3)c3ccccc3)CC2)c(OC)c1 | inactive
58 | CCCNC(=O)c1ccc(OC2CCN(CC(c3ccccc3)c3ccccc3)CC2)c(OC)c1 | inactive
59 | COc1ccc(SC2CCN(C3CCOCC3)CC2)cc1 | inactive
60 | CCCCC(CC)C(=O)N(C)CCCNc1ccnc2cc(Cl)ccc12 (configuration not stated) | inactive
61 | O=C(NCC1CCCO1)c1cnc(NCCCn2ccnc2)nc1NCCc1ccccc1 (configuration not stated) | inactive
62 | Cc1cc(C)nc(N=C(N)Nc2ccccc2O)n1 | inactive

From PubChem BioAssay AID602156 (GNF / Scripps Winzeler lab, 2011)
